Reference: PubChem BioAssay (NCI)
The panel holds about 83,000 compounds, 20% with a hit somewhere; the sample as a whole holds those more often.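 A percent growth of 40 corresponds to 60% growth inhibition; 0 means no net growth; -100 means all cells died. Active threshold: below 10.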 Values without a mark were called inactive. Active and inactive are the calls of the source.

Key:
Assay in all cases: NCI-60 one-dose screen, 48 h (100 = growth as untreated, 0 = no growth, -100 = all killed)
Details in all cases: 10 µM unless noted
[1] = system: DU-145 prostate
[2] = system: K-562 leukemia
[3] = system: MALME-3M melanoma
[4] = system: MDA-MB-231 breast
[5] = system: RXF 393 renal
[6] = system: SF-268 CNS
[7] = system: SF-295 CNS
[8] = system: SF-539 CNS
[9] = system: UACC-257 melanoma
[10] = system: M14 melanoma

SMILES | growth [1] | growth [2] | growth [3] | growth [4] | growth [5] | growth [6] | growth [7] | growth [8] | growth [9] | growth [10]
COC(=O)c1cc(-c2ccc(OC)c(OC)c2)[nH]c1N/N=C/c1c(Cl)cccc1Cl | 21.2% | 19.9% | 46.8% | 41.1% | -10.4% (active) | 43.6% | -0.264% (active) | -15.2% (active) | 49.3% | 0.331% (active)
CC1(C)CC(=O)C2=C(C1)OC(C(=O)c1ccccc1)C2c1cccc(Oc2ccccc2)c1 (stereo not given) | 68.1% | 31.7% | 59.5% | 50.4% | 42.8% | 44.6% | 32.6% | 63.9% | 45.5% | 36.8%
CC/C(=C(/c1ccc(Cl)cc1)c1ccc(OCCN(CC)CC)cc1)c1ccc(OC)cc1 | 74.4% | -18% (active) | 68.2% | 71.8% | 45% | 79.3% | 36.9% | 62.3% | 64.9% | 34.5%
O=C(Nc1cccc(Cn2c(=O)[nH]c3ccc(Oc4ncccn4)cc3c2=O)c1)c1cccc(Cl)c1 | 56.5% | 27.1% | 79.5% | 72.6% | 81.1% | 55.6% | 45.5% | 71.3% | 44% | 70%
CCCCCCC/C=N/NC(=O)c1ccc(-n2cc(-c3ccccc3)nn2)cc1 | 96.1% | 79.7% | 78.1% | 74.3% | 83.5% | 90.1% | 87.8% | 96.5% | 100% | 80.7%
Cn1cc(-c2ccc3c(Nc4cccc(NC(=O)Nc5cccc(F)c5)c4)ncnc3c2)cn1 | 41.8% | 4.38% (active) | 27.5% | 41.8% | -13.9% (active) | 46.7% | -13.2% (active) | 20.4% | 63.9% | 41.3%
COc1ccc(C(=O)/C=C/Nc2cc(-c3ccccc3)nn2-c2ccccc2)cc1 | 99.7% | 80.8% | 100% | 93.4% | 85.5% | 90.2% | 95.2% | 95.2% | 90.8% | 93%
CCc1ccc(Cc2cnc(NC(=O)c3cc(C)oc3C)s2)cc1 | 60.2% | 14.6% | 56% | 57.8% | 15.4% | 48.6% | 31.8% | 31.2% | 52.1% | 21.4%
CC(C)(C)n1cc(-c2ccnc(NCCNS(=O)(=O)c3cccc4ccccc34)c2)c(-c2cccc(O)c2)n1 | 83.3% | 15.4% | 75.7% | 81.9% | 73.3% | 81.4% | 92.5% | 77.1% | 81.1% | 66.5%
COc1ccc(C(=O)C2OC3=C(C(=O)CC(C)(C)C3)C2c2cccc(Oc3ccccc3)c2)cc1 (stereo not given) | 102% | 87.2% | 112% | 87.5% | 101% | 92.5% | 97.1% | 94.5% | 91% | 98.7%
CC(CN)[C@@H]1CC[C@]2(CO)CC[C@]3(C)[C@H](CC[C@@H]4[C@@]5(C)CCC(NCCO)C(C)(C)[C@@H]5CC[C@]43C)[C@@H]12 (stereo not given in full) | 63.5% | -49.4% (active) | -35.5% (active) | 13.6% | 58.6% | 60.6% | 70.9% | 65.8% | 84.9% | -2.37% (active)
COc1ccc(CNc2c3ccccc3nc3ccccc23)cc1OC | 24.7% | 8.81% (active) | 7.92% (active) | 19.4% | 3.58% (active) | 39.6% | 18.1% | 15.4% | 22.1% | 17.7%
C#Cc1cccc(Nc2ncnc3ccc(-c4cnc(Cl)c(NS(C)(=O)=O)c4)cc23)c1 | 2.5% (active) | 11.2% | -35.5% (active) | -6.68% (active) | -54.9% (active) | -30.1% (active) | -31.9% (active) | -38.4% (active) | -9.67% (active) | -26.7% (active)
COc1ccc(S(=O)(=O)N(C)c2oc(-c3ccc(Cl)cc3)nc2C#N)cc1 | 97.9% | 20.3% | 68.9% | 87% | 80.1% | 82.7% | 91.9% | 82.9% | 86.7% | 53.8%
CN1CCN(Cc2ccc(NC(=O)c3cncc(C#Cc4c(N)ncc5ccccc45)c3)cc2C(F)(F)F)CC1 | -95.6% (active) | -37% (active) | -84.8% (active) | -88.7% (active) | -97% (active) | -65.1% (active) | -59.9% (active) | -97% (active) | -72.2% (active) | -73.9% (active)
O=C(/C=C/c1ccc([N+](=O)[O-])cc1)c1cccc(Nc2nc(Nc3ccccc3)nc(Nc3ccccc3)n2)c1 | 77.3% | 60.8% | 87.5% | 70.9% | -39.7% (active) | 85.5% | 79.7% | 74.7% | 98.7% | 74.5%
Cc1c(Cl)cccc1NC(=O)c1sc2nc3c(cc2c1N)CCCC3 | 39.9% | 13.7% | 67.7% | 49.5% | 40% | 49.3% | 8.07% (active) | 4.43% (active) | 37.7% | 25.3%
Cn1ncc(CC(=O)O)c1-n1nnc2cc(Cl)ccc2c1=O | 109% | 98.4% | 93.9% | 94.5% | 114% | 103% | 91.7% | 96.7% | 100% | 100%
N#C/C(=C/C=C/c1ccccc1)S(=O)c1ccccc1 (stereo not given) | -89.5% (active) | 5.48% (active) | -30.2% (active) | -54.2% (active) | -84% (active) | -31.3% (active) | -28.8% (active) | -74.5% (active) | -33.9% (active) | -55.5% (active)
COc1ccc(N2C(=O)/C(=C/C(Cl)=C/c3ccc([N+](=O)[O-])cc3)SC2=S)cc1 | 5.02% (active) | 0.935% (active) | 26.4% | 7.73% (active) | -77.9% (active) | 12.3% | -32.1% (active) | -22.8% (active) | 48.2% | 12.3%
Cc1cc2c(C(C)C)c(O)c(O)c(/C=N/O)c2c(O)c1-c1c(C)cc2c(C(C)C)c(O)c(O)c(/C=N/O)c2c1O | -93.8% (active) | -9.09% (active) | 51% | 25.5% | -1.98% (active) | 26.3% | 16.7% | -11.3% (active) | 11.6% | 7.91% (active)
CCCn1cnc2c(c1=N)C(c1ccc(Cl)cc1)c1sc3c(F)cccc3c1O2 (stereo not given) | 82.2% | 29.1% | 49.8% | 69.7% | 72% | 83.8% | 93.8% | 85.6% | 105% | 70.7%
CCCCCN(CCCCC)CC(O)c1c(Cl)ccc2ccccc12 (stereo not given) | 69.4% | 61.7% | 94.7% | 39.7% | 63.1% | 84.7% | 71.7% | 64.2% | 83.1% | 72.2%
C=C1C(=O)O[C@H]2[C@H]1CC/C(COC(=O)NCc1ccc(Cn3c(=O)sn(CCCC)c3=O)cc1)=C\CC[C@@]1(C)O[C@@H]21 | 20.2% | 0.885% (active) | -24.1% (active) | 38.4% | 33.5% | 82.4% | 101% | 59.6% | 50.8% | 6.26% (active)
CCOC(=O)c1c(N)sc2cc(O)ccc12 | 89.2% | 89.9% | 118% | 106% | 115% | 105% | 96.3% | 106% | 115% | 108%
COc1ccc(-c2csc(NC(=O)CSc3nc(C)cc(=O)[nH]3)n2)cc1 | 106% | 104% | 110% | 91.7% | 128% | 96.4% | 99.3% | 101% | 101% | 107%
CN1CCN(Cc2ccc(NC(=O)c3cncc(C#Cc4c(N)ncc5c(F)cccc45)c3)cc2C(F)(F)F)CC1 | -90.3% (active) | -66.9% (active) | -74.3% (active) | -89.6% (active) | -91.5% (active) | -63.6% (active) | -70.6% (active) | -95.4% (active) | -73% (active) | -66% (active)
